TRPV1 potentiator: HTS Assay for Compounds that Act as Potentiators of the Vanilloid Receptor 1; AID 540277, 2011; TRPV1-expressing cells, Fluo-8 calcium influx, capsaicin EC20 potentiation; potentiation, % at 8.33 µM; 0.02% of 320,000 active; in the data active = potentiation above about 80%; inconclusive = between about 30% and that limit; note: 0% is about no effect
Target sequence (Q8NER1 whole entry, looked up): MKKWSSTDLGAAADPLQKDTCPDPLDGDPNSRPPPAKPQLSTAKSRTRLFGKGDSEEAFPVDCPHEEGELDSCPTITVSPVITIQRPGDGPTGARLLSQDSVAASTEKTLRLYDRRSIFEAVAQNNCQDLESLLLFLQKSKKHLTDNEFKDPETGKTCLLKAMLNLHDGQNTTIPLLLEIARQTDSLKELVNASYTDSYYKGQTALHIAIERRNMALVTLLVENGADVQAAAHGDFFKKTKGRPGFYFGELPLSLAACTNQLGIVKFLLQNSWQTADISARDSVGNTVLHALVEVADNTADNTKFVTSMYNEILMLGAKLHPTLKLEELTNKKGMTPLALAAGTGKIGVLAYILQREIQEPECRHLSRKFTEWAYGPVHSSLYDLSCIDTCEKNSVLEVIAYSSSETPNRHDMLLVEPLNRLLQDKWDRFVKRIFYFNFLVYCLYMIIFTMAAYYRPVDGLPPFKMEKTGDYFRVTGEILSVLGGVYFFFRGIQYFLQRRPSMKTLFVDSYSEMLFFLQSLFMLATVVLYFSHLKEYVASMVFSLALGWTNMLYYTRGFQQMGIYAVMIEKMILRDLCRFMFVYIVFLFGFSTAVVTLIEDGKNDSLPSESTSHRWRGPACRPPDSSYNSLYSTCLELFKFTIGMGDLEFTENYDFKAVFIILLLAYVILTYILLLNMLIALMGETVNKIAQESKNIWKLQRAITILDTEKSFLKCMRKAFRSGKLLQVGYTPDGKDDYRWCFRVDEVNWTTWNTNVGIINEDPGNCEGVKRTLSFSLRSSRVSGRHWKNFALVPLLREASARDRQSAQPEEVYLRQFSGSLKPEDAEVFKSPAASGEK
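Cells expressing TRPV1 were dye-loaded with Fluo-8 and read kinetically: 10 s baseline, 3 min after compound (agonist portion), then 2 min after EC20 capsaicin (allosteric enhancer portion). Calcium-bound dye fluorescence at 480/520 nm.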
KCNH2 WT inh: qHTS for Inhibitors of KCHN2 3.1: Wildtype qHTS | Voltage-gated inwardly rectifying potassium channel KCNH2 (Homo sapiens), Q12809 | U2OS, BacMam KCNH2, thallium flux FluxOr; active compounds read low | activity change, % at 1.84 µM | 0.37% of 340,000 active;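 active = maximum activity change below -70%; inconclusive = maximum activity change between -70% and -50%; inactive = maximum activity change above -50%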; note: % is set by controls: 0 for no effect and ±100 for the full control effect
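U2OS cells were transduced with wild-type KCNH2 virus (2.03 x 10^8 / mL) for 4 h at room temperature, then cultured overnight at 37 C. Thallium flux was read with FluxOr dye. Rate constants were normalized to DMSO controls.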
TRPV1 agonist: HTS Assay for Compounds that Act as Agonists of the Vanilloid Receptor 1 | Transient receptor potential cation channel subfamily V member 1 (Homo sapiens), Q8NER1 | TRPV1-expressing cells, Fluo-8 calcium influx, agonist mode | activation, % at 8.33 µM | 0.19% of 320,000 active; in the data active = activation above about 80%; inconclusive = between about 30% and that limit; note: 0% is about no effect
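Cells expressing TRPV1 were dye-loaded with Fluo-8 and read kinetically: 10 s baseline, 3 min after compound (agonist portion), then 2 min after EC20 capsaicin (allosteric enhancer portion). Calcium-bound dye fluorescence at 480/520 nm.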
KCNH2 3.1 block: qHTS for Inhibitors of KCHN2 3.1: Mutant qHTS; Potassium voltage-gated channel subfamily H member 2, brain isoform KCNH2 3.1 (human); U2OS KCNH2 3.1, thallium flux FluxOr; active compounds read low; activity change, % (tested at about 1.8 µM); 0.95% of 340,000 active; AID 720553, 2013;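 active = maximum activity change below -70%; inconclusive = maximum activity change from -70% to -50%; inactive = maximum activity change above -50%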;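 note: thallium influx rate constant from kinetic fluorescence after stimulation buffer; % is set by controls: 0 for no effect and ±100 for the full control effect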
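Channel expression came from 3.1 mutant virus (1.77 x 10^8 /mL) applied to suspended U2OS cells for 4 h. Flux was tracked with FluxOr dye plus Red40 quencher, and kinetic rate constants normalized to controls.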
* hit, by the source's call; i = inactive; ? = inconclusive; · = not tested or not shown. An excerpt weighted towards active compounds, which were near 1.2% of everything screened.

SMILES	TRPV1 potentiator	KCNH2 WT inh	TRPV1 agonist	KCNH2 3.1 block
COc1ccc([C@]23Cc4cc(C#N)ccc4C(O2)c2c(cc(-c4ccccc4)oc2=O)O3)cc1	i	·	i	·
O=C(/C=C/c1ccc(OC(F)F)cc1)Nc1cccc(S(=O)(=O)N2CCOCC2)c1	-2.8	-38.6	8.9	-72.3*
CCn1c(/C(C#N)=N/O)nc2ccccc21	?	-115.2*	-3.6	-80.7*
CCN(CC)CCN(Cc1cc2cc(C)ccc2[nH]c1=O)C(=O)Nc1ccccc1OC	87.6*	23.2	-2.4	-26.3
O=C(COC(=O)C12CC3CC(CC(Cl)(C3)C1)C2)NCc1ccco1	-17.5	·	28.8	·
OCCC1CN(Cc2ccc(F)cc2)CCN1CCc1ccccc1 (stereo not drawn)	?	50.2	-0.4	-79.3*
CCCCNc1c(-c2ccc(OC)c(SC(C)CC)c2)nc2cc(C)ccn12 (stereo not drawn)	·	3.5	·	-82.2*
Cc1ccccc1NS(=O)(=O)c1ccc(OCC(=O)NCC2CCCO2)cc1 (stereo not drawn)	-2.5	-172.0*	0.8	-184.4*
COc1ccc(CNC(=O)[C@@H](NC(=O)C2CCN(S(=O)(=O)c3ccc(C)cc3)CC2)C(C)C)cc1OC	9.4	-12.3	-1.1	-74.5*
Cc1ccc2nc(CCc3nc4ccc(C)cc4[nH]3)[nH]c2c1	-7.0	18.0	?	-16.1
CN(C)CCNC(=O)c1cc2c(s1)-c1ccc(Cl)cc1SC2	-5.9	-112.9*	4.9	-80.5*
CC1CCN(C2=NC(=O)/C(=C/c3cccc(O)c3)S2)CC1	-25.6	-18.8	?	13.5
CCN(CC)c1ccc2cc(-c3nc4ccccc4[nH]3)c(=O)oc2c1	26.3	-93.3*	151.5*	-112.2*
O=C(Nc1ccnn1C1CCN(CCCc2ccccc2)CC1)c1cccc(F)c1	5.7	-89.5*	0.9	-104.2*
Cc1ccc(S(=O)(=O)NCc2ccccc2)cc1C(=O)NCC(=O)Nc1c(C)cccc1C	·	-13.0	·	-4.0
COc1ccc(C[C@H]2CN3C(=NC[C@@H]3Cc3ccccc3)N2C[C@H](C)NC(=O)CCC2CCCCC2)cc1	2.4	·	9.9	·
O=C(CN(Cc1ccccc1)S(=O)(=O)c1ccccc1)NC1CC1	3.3	-159.1*	-0.6	-0.6
Nc1nonc1-n1nnc(C(=O)N/N=C/c2ccc(OCc3cccc(Cl)c3)cc2)c1CN1CCCCC1	19.9	8.3	-1.0	4.2
COc1cc(/C=N/NC(=O)c2cccnc2)ccc1OCC(=O)Nc1ccccc1Cl	9.7	0.4	-3.5	-97.3*
Cc1cccc(OC(C)C(=O)Nc2ccc(S(=O)(=O)N3CCCC3)cc2)c1 (stereo not drawn)	-9.2	-10.6	?	-188.4*
COc1ccc(NC(=O)CN(C)C(=O)C2(c3ccccc3)CCCC2)cc1	·	-9.1	·	-0.7
CCC(=O)N1CCc2cc(S(=O)(=O)N3CCN(c4cc(Cl)ccc4C)CC3)ccc21	12.0	0.4	-2.8	9.9
CCC(C)c1ccccc1N1CC(C(=O)Nc2cc(S(=O)(=O)N3CCOCC3)ccc2OC)CC1=O (stereo not drawn)	·	7.2	·	-4.9
CCN(CC(=O)NC1CC1)S(=O)(=O)c1ccccc1	-9.9	-3.9	-4.5	1.8
COc1ccc(S(=O)(=O)N2CCC(C(=O)N[C@H](C(=O)NCc3ccncc3)C(C)C)CC2)cc1	-10.1	7.7	7.0	0.7
SMILES	TRPV1 potentiator	KCNH2 WT inh	TRPV1 agonist	KCNH2 3.1 block
CN1CCN(/N=C/c2ccc(N(c3ccccc3)c3ccccc3)cc2)CC1	-10.6	19.6	1.3	-72.4*
CC(C)(CN=C1NS(=O)(=O)c2ccccc21)CNC(=O)c1ccccc1	3.3	-94.5*	2.9	-2.9
COc1ccc(NC(=O)COc2ccc(/C=N/NC(=O)c3cccnc3)cc2OC)cc1	-15.4	-0.8	0.9	5.4
C[C@@H]1CN([C@@H](C)CO)C(=O)c2cc(Br)cnc2O[C@H]1CN(C)C(=O)c1ccc2c(c1)OCO2	·	-10.8	·	1.6
COc1ccc2cc(C3CC(c4ccco4)=NN3S(=O)(=O)c3ccccc3)c(Cl)nc2c1 (stereo not drawn)	15.2	-7.7	3.5	-83.4*
COc1ccc(S(=O)(=O)NC(C)c2ccc3c(c2)OCCO3)cc1 (stereo not drawn)	·	4.0	·	4.8
CCCCNc1c(-c2ccc(-c3ccc(C(C)=O)cc3)c(OC)c2)nc2cc(C)ccn12	·	-15.3	·	-71.2*
Cc1cccc(N2CCN(CC(=O)NCc3ccccc3)CC2)c1C	6.2	12.0	?	-7.9
O=C(Nc1ccnn1C1CCN(C/C=C/c2ccccc2)CC1)c1cccc(F)c1	2.7	-92.1*	-3.0	-98.9*
CC(/C=N/NC(=O)C(O)c1ccccc1)=C\c1ccccc1 (stereo not drawn)	-5.1	-12.5	12.2	-168.7*
CC1CN(CCCOc2ccc([N+](=O)[O-])cc2)CC(C)O1 (stereo not drawn)	1.3	6.8	-1.5	?
O=C(Nc1ccc(N2CCN(C(=O)c3ccccc3)CC2)cc1)c1ccc(Br)o1	-13.2	1.2	16.0	-11.4
COc1cc2c(cc1OC)C1O[C@](c3ccsc3)(C2)Oc2c1c(=O)oc1ccc(F)cc21	i	·	i	·
COC(=O)c1sccc1NC(=O)c1ccc(OC)cc1OC	-6.9	-246.1*	-0.5	-176.1*
O=C(NCc1cccnc1)C1CCC(c2ccc(Cl)cc2)CC1 (stereo not drawn)	-13.5	17.3	115.2*	-8.2
Cc1ccccc1CCN1CCCC(CN(C)C(=O)C(=O)c2ccco2)C1 (stereo not drawn)	-2.1	-1.7	-0.5	-89.7*
CCOc1cc(C(=O)N2CCC(CC3CC(c4ccccc4)=NO3)(C(=O)NCc3ccc(OC)cc3)CC2)cc(OCC)c1OCC (stereo not drawn)	·	9.0	·	-7.8
Cc1cccc2c1-c1sc(C(=O)Nc3ccccc3N3CCN(C)CC3)cc1CO2	24.4	-17.1	10.1	-71.4*
N#Cc1ccc(NC(=O)COC(=O)C2CCC2)cc1	·	-2.5	·	15.2
CCN(CC)c1ccc2cc(-c3nc4ccccc4n3C)c(=O)oc2c1	·	-1.5	·	-11.8
COc1ccc(-n2c(COc3ccc(Cl)cc3)nnc2SCc2ccc(C#N)cc2)cc1	-5.1	4.1	18.5	-78.5*
O=C(Nc1ccc(CN2CCCCC2)cc1)Nc1ccc(Br)cc1Cl	2.1	?	-1.2	-109.8*
C/C(=N/NS(=O)(=O)c1ccc(Br)cc1)c1cccc(NC(=O)C2CC2)c1	·	-5.8	·	6.6
COc1ccc(N2CCN(CC(O)COc3ccc(F)cc3)CC2)cc1 (stereo not drawn)	16.0	18.2	-5.2	-42.3
C/C=C(\C)C(=O)NCCN1C2=NC[C@H](Cc3ccccc3)N2C[C@@H]1Cc1ccc(OC)cc1	·	-25.8	·	-83.2*
Cc1ccc(Nc2nc(C)cc(C)c2C#N)c(C)c1	·	-2.5	·	3.3
COc1cc(SC)ccc1C(=O)Nc1ccc(C)cc1	-13.0	-10.3	27.4	-15.6
